SMILES strings stand for the structures. Where “and” joins values, the source holds several entries; their conditions need not be identical. Equal entries are not always repeated. A number with no mark means an inactive call. Unless noted, no rule for the calls is given here.

We go through 19 compounds from PubChem BioAssay.

One assay has as its target Single-stranded DNA-binding protein (Escherichia coli (strain K12)) (UniProt P0AGE0). Nature of the assay: SSB-ssDNA binding inhibitors – biochemical, fluorescence polarization, NIH Clinical Collection, counter-screen for HCV NS3 helicase inhibitor project (AID 743271; in the data active = inhibition above about 28%). To be noted: E. coli SSB-DNA binding, hits give high values, concentration not given here. In general terms: Fluorescence polarisation rises when a labelled molecule tumbles more slowly, as on binding a larger partner.
Take `CS(=O)(=O)c1ccc(C2=C(c3ccccc3)C(=O)OC2)cc1`: the inhibition is 1.44%.

In the case of `Cc1cccc(C)c1NC(=O)C1CCCCN1C` (centres undefined), the inhibition was 1.97%.

On to `COc1ccc(/C=C/C(=O)Nc2ccccc2C(=O)O)cc1OC`, for which the inhibition is -1.64%.

As for `CCCCC(=O)N(Cc1ccc(-c2ccccc2-c2nn[nH]n2)cc1)[C@H](C(=O)O)C(C)C`, the inhibition is 4.52%.

Regarding `CC(C(=O)O)c1ccc(-c2ccccc2)c(F)c1` (centres undefined), the inhibition is 6.83% and 0.29%.

For `Nc1ncnc2c1ncn2[C@@H]1O[C@H](CO)[C@@H](O)[C@@H]1O`, the inhibition was -1.24%.

Regarding `CN(C)c1nc(N(C)C)nc(N(C)C)n1`, the inhibition was 1.81%.

On to `Cc1occc(=O)c1O`, for which the inhibition is -2.76%.

For `COc1ccc(-c2cc(=O)c3c(OC)c(OC)c(OC)c(OC)c3o2)cc1OC`, the inhibition is -2.41%.

Consider `CC(C)NCC(O)COc1cccc2ccccc12` (centres undefined), for which the inhibition is 2.57%.

For `COC(=O)[C@H](c1ccccc1Cl)N1CCc2sccc2C1`, the inhibition was 3.34%.

Take `C[N+]1(C)CCCC(OC(=O)C(O)(c2ccccc2)c2ccccc2)C1` (centres undefined): the inhibition is -3.53%.

As to `O=[N+]([O-])c1cccc2cn[nH]c12`, the inhibition is -2.76%.

In the case of `C[C@H]1COc2c(N3CCN(C)CC3)c(F)cc3c(=O)c(C(=O)O)cn1c23`, the inhibition is -3.95%.

`CC(C)NCC(O)COc1ccc(CC(N)=O)cc1` (centres undefined): the inhibition is 0.29%.

In the case of `CNCCC(Oc1ccc(C(F)(F)F)cc1)c1ccccc1` (centres undefined), the inhibition was -2.76%.

As to `CC1=C(/C=C/C(C)=C/C=C/C(C)=C\C(=O)O)C(C)(C)CCC1`, the inhibition is -1.24%.

In the case of `CCc1ccc(CCOc2ccc(CC3SC(=O)NC3=O)cc2)nc1` (centres undefined), the inhibition was 3.75%.

As to `CC[C@H]1OC(=O)[C@H](C)[C@@H](O[C@H]2C[C@@](C)(OC)[C@@H](O)[C@H](C)O2)[C@H](C)[C@@H](O[C@@H]2O[C@H](C)C[C@H](N(C)C)[C@H]2O)[C@](C)(OC)C[C@@H](C)C(=O)[C@H](C)[C@@H](O)[C@]1(C)O`, the inhibition was -3.18%.

Tested on in a further assay: not listed separately
Nature of the assay: compounds distorting NS3 helicase fluorescence signal – biochemical, NIH Clinical Collection, artefact control for HCV NS3 helicase inhibitor project (AID 743272).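 Also: HCV NS3 helicase with a Cy5 labelled single stranded DNA probe.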 To be noted: fluorescence interference counterscreen, HCV NS3 helicase assay; hits give low values. In general terms: A counterscreen serves to expose hits that act by an unwanted route or on another target.
As to `CS(=O)(=O)c1ccc(C2=C(c3ccccc3)C(=O)OC2)cc1`, the fluorescence ratio was 0.97.

Take `Cc1cccc(C)c1NC(=O)C1CCCCN1C` (centres undefined): the fluorescence ratio was 0.95.

As for `COc1ccc(/C=C/C(=O)Nc2ccccc2C(=O)O)cc1OC`, the fluorescence ratio was 0.99.

On to `CCCCC(=O)N(Cc1ccc(-c2ccccc2-c2nn[nH]n2)cc1)[C@H](C(=O)O)C(C)C`, for which the fluorescence ratio is 1.05.

For `CC(C(=O)O)c1ccc(-c2ccccc2)c(F)c1` (centres undefined), the fluorescence ratio was 0.9 and 0.98.

As to `Nc1ncnc2c1ncn2[C@@H]1O[C@H](CO)[C@@H](O)[C@@H]1O`, the fluorescence ratio was 1.

With `CN(C)c1nc(N(C)C)nc(N(C)C)n1`, the fluorescence ratio was 0.99.

Consider `Cc1occc(=O)c1O`, for which the fluorescence ratio is 0.97.

On to `COc1ccc(-c2cc(=O)c3c(OC)c(OC)c(OC)c(OC)c3o2)cc1OC`, for which the fluorescence ratio is 0.96.

Consider `CC(C)NCC(O)COc1cccc2ccccc12` (centres undefined), for which the fluorescence ratio is 0.93.

Consider `COC(=O)[C@H](c1ccccc1Cl)N1CCc2sccc2C1`, for which the fluorescence ratio was 1.

`C[N+]1(C)CCCC(OC(=O)C(O)(c2ccccc2)c2ccccc2)C1` (centres undefined): the fluorescence ratio is 0.96.

`O=[N+]([O-])c1cccc2cn[nH]c12`: the fluorescence ratio was 0.97.

For `C[C@H]1COc2c(N3CCN(C)CC3)c(F)cc3c(=O)c(C(=O)O)cn1c23`, the fluorescence ratio is 1.

For `CC(C)NCC(O)COc1ccc(CC(N)=O)cc1` (centres undefined), the fluorescence ratio is 0.98.

Turning to `CNCCC(Oc1ccc(C(F)(F)F)cc1)c1ccccc1` (centres undefined), the fluorescence ratio was 1.03.

For the compound `CC1=C(/C=C/C(C)=C/C=C/C(C)=C\C(=O)O)C(C)(C)CCC1`, the fluorescence ratio was 0.99.

As for `CCc1ccc(CCOc2ccc(CC3SC(=O)NC3=O)cc2)nc1` (centres undefined), the fluorescence ratio was 0.9.

Regarding `CC[C@H]1OC(=O)[C@H](C)[C@@H](O[C@H]2C[C@@](C)(OC)[C@@H](O)[C@H](C)O2)[C@H](C)[C@@H](O[C@@H]2O[C@H](C)C[C@H](N(C)C)[C@H]2O)[C@](C)(OC)C[C@@H](C)C(=O)[C@H](C)[C@@H](O)[C@]1(C)O`, the fluorescence ratio is 0.99.

For the next assay, the system named is Neuropilin-2 / VEGF-C interaction (human). Nature of the assay: small molecules blocking Neuropilin-2/VEGF-C interaction – biochemical, microplate binding format, z-score (AID 743281). To be noted: microplate NRP2/VEGF-C binding assay; hits give low values.
With `CS(=O)(=O)c1ccc(C2=C(c3ccccc3)C(=O)OC2)cc1`, the z-score is -0.0129.

With `Cc1cccc(C)c1NC(=O)C1CCCCN1C` (centres undefined), the z-score is -0.136.

In the case of `COc1ccc(/C=C/C(=O)Nc2ccccc2C(=O)O)cc1OC`, the z-score was 0.915.

With `CCCCC(=O)N(Cc1ccc(-c2ccccc2-c2nn[nH]n2)cc1)[C@H](C(=O)O)C(C)C`, the z-score is -0.0697.

With `CC(C(=O)O)c1ccc(-c2ccccc2)c(F)c1` (centres undefined), the z-score is -0.82.

On to `Cc1occc(=O)c1O`, for which the z-score is -0.38.

Consider `COc1ccc(-c2cc(=O)c3c(OC)c(OC)c(OC)c(OC)c3o2)cc1OC`, for which the z-score was 0.248.

As for `O=[N+]([O-])c1cccc2cn[nH]c12`, the z-score is -0.0317.

On to `C[C@H]1COc2c(N3CCN(C)CC3)c(F)cc3c(=O)c(C(=O)O)cn1c23`, for which the z-score was -0.188.

Consider `CCc1ccc(CCOc2ccc(CC3SC(=O)NC3=O)cc2)nc1` (centres undefined), for which the z-score was 0.637.

Regarding `CC[C@H]1OC(=O)[C@H](C)[C@@H](O[C@H]2C[C@@](C)(OC)[C@@H](O)[C@H](C)O2)[C@H](C)[C@@H](O[C@@H]2O[C@H](C)C[C@H](N(C)C)[C@H]2O)[C@](C)(OC)C[C@@H](C)C(=O)[C@H](C)[C@@H](O)[C@]1(C)O`, the z-score is -0.251.

A word on the inhibition: it is the drop in the measured response relative to a control, in per cent.
